# Assay results reported in paper PMC11062922 (Nature Chemical Biology, 2023).
# Where two headings read alike, the source gives them in different places.
# Test system: ERN1
# Details: read-out: apparent Kd, n = 1
substance,measurement,setting,value
Lestaurtinib,potency estimated from few doses,"compound concentrations:100 nM and 1000 nM (sheet 'Lestaurtinib' of Supplementary Table 1),run:Lestaurtinib_02422_R1,Plate:MR006",64.3 nM
same,potency estimated from few doses,"compound concentrations:100 nM and 1000 nM (sheet 'Lestaurtinib' of Supplementary Table 1),run:Lestaurtinib_02422_R2,Plate:MR006",68.1 nM
same,potency estimated from few doses,"compound concentrations:100 nM and 1000 nM (sheet 'Lestaurtinib' of Supplementary Table 1),run:Lestaurtinib_02422_R3,Plate:MR006",67.9 nM
same,potency estimated from few doses,"compound concentrations:100 nM and 1000 nM (sheet 'Lestaurtinib' of Supplementary Table 1),run:Lestaurtinib_02438_R1,Plate:MR008",49.4 nM
same,potency estimated from few doses,"compound concentrations:100 nM and 1000 nM (sheet 'Lestaurtinib' of Supplementary Table 1),run:Lestaurtinib_02438_R2,Plate:MR008",63.9 nM
same,potency estimated from few doses,"compound concentrations:100 nM and 1000 nM (sheet 'Lestaurtinib' of Supplementary Table 1),run:Lestaurtinib_02438_R3,Plate:MR008",64.3 nM
same,potency estimated from few doses,"compound concentrations:100 nM and 1000 nM (sheet 'Lestaurtinib' of Supplementary Table 1),run:Lestaurtinib_02443_R1,Plate:MR009",67.3 nM
same,potency estimated from few doses,"compound concentrations:100 nM and 1000 nM (sheet 'Lestaurtinib' of Supplementary Table 1),run:Lestaurtinib_02443_R2,Plate:MR009",58.1 nM
same,potency estimated from few doses,"compound concentrations:100 nM and 1000 nM (sheet 'Lestaurtinib' of Supplementary Table 1),run:Lestaurtinib_02443_R3,Plate:MR009",63.3 nM
same,potency estimated from few doses,"compound concentrations:100 nM and 1000 nM (sheet 'Lestaurtinib' of Supplementary Table 1),run:Lestaurtinib_02473_R1,Plate:MR010",52.6 nM
same,potency estimated from few doses,"compound concentrations:100 nM and 1000 nM (sheet 'Lestaurtinib' of Supplementary Table 1),run:Lestaurtinib_02473_R2,Plate:MR010",60.5 nM
same,potency estimated from few doses,"compound concentrations:100 nM and 1000 nM (sheet 'Lestaurtinib' of Supplementary Table 1),run:Lestaurtinib_02473_R3,Plate:MR010",69.9 nM
same,potency estimated from few doses,"compound concentrations:100 nM and 1000 nM (sheet 'Lestaurtinib' of Supplementary Table 1),run:Lestaurtinib_02482_R3,Plate:MR011",54.1 nM
same,potency estimated from few doses,"compound concentrations:100 nM and 1000 nM (sheet 'Lestaurtinib' of Supplementary Table 1),run:Lestaurtinib_02487_R1,Plate:MR012",58.2 nM
same,potency estimated from few doses,"compound concentrations:100 nM and 1000 nM (sheet 'Lestaurtinib' of Supplementary Table 1),run:Lestaurtinib_02496_R1,Plate:MR013",79.9 nM
same,potency estimated from few doses,"compound concentrations:100 nM and 1000 nM (sheet 'Lestaurtinib' of Supplementary Table 1),run:Lestaurtinib_02496_R2,Plate:MR013",82.7 nM
same,potency estimated from few doses,"compound concentrations:100 nM and 1000 nM (sheet 'Lestaurtinib' of Supplementary Table 1),run:Lestaurtinib_02496_R3,Plate:MR013",62.6 nM
same,potency estimated from few doses,"compound concentrations:100 nM and 1000 nM (sheet 'Lestaurtinib' of Supplementary Table 1),run:Lestaurtinib_02566_R2,Plate:MR014",99.9 nM
same,potency estimated from few doses,"compound concentrations:100 nM and 1000 nM (sheet 'Lestaurtinib' of Supplementary Table 1),run:Lestaurtinib_02572_R2,Plate:MR015",67.3 nM
same,potency estimated from few doses,"compound concentrations:100 nM and 1000 nM (sheet 'Lestaurtinib' of Supplementary Table 1),run:Lestaurtinib_02577_R1,Plate:MR016",81.4 nM
same,potency estimated from few doses,"compound concentrations:100 nM and 1000 nM (sheet 'Lestaurtinib' of Supplementary Table 1),run:Lestaurtinib_02577_R2,Plate:MR016",61.5 nM
same,potency estimated from few doses,"compound concentrations:100 nM and 1000 nM (sheet 'Lestaurtinib' of Supplementary Table 1),run:Lestaurtinib_02577_R3,Plate:MR016",56.2 nM
same,potency estimated from few doses,"compound concentrations:100 nM and 1000 nM (sheet 'Lestaurtinib' of Supplementary Table 1),run:Lestaurtinib_02584_R1,Plate:MR017",49.6 nM
same,potency estimated from few doses,"compound concentrations:100 nM and 1000 nM (sheet 'Lestaurtinib' of Supplementary Table 1),run:Lestaurtinib_02584_R2,Plate:MR017",50.5 nM
same,potency estimated from few doses,"compound concentrations:100 nM and 1000 nM (sheet 'Lestaurtinib' of Supplementary Table 1),run:Lestaurtinib_02584_R3,Plate:MR017",79.4 nM
same,potency estimated from few doses,"compound concentrations:100 nM and 1000 nM (sheet 'Lestaurtinib' of Supplementary Table 1),run:Lestaurtinib_02601_R1,Plate:MR018",73.5 nM
same,potency estimated from few doses,"compound concentrations:100 nM and 1000 nM (sheet 'Lestaurtinib' of Supplementary Table 1),run:Lestaurtinib_02601_R2,Plate:MR018",93.1 nM
same,potency estimated from few doses,"compound concentrations:100 nM and 1000 nM (sheet 'Lestaurtinib' of Supplementary Table 1),run:Lestaurtinib_02601_R3,Plate:MR018",63.8 nM
same,potency estimated from few doses,"compound concentrations:100 nM and 1000 nM (sheet 'Lestaurtinib' of Supplementary Table 1),run:Lestaurtinib_02606_R1,Plate:MR019",79.4 nM
same,potency estimated from few doses,"compound concentrations:100 nM and 1000 nM (sheet 'Lestaurtinib' of Supplementary Table 1),run:Lestaurtinib_02606_R2,Plate:MR019",83.8 nM
same,potency estimated from few doses,"compound concentrations:100 nM and 1000 nM (sheet 'Lestaurtinib' of Supplementary Table 1),run:Lestaurtinib_02606_R3,Plate:MR019",87.5 nM
same,potency estimated from few doses,"compound concentrations:100 nM and 1000 nM (sheet 'Lestaurtinib' of Supplementary Table 1),run:Lestaurtinib_02624_R1,Plate:MR020",87.4 nM
same,potency estimated from few doses,"compound concentrations:100 nM and 1000 nM (sheet 'Lestaurtinib' of Supplementary Table 1),run:Lestaurtinib_02624_R2,Plate:MR020",94.5 nM
same,potency estimated from few doses,"compound concentrations:100 nM and 1000 nM (sheet 'Lestaurtinib' of Supplementary Table 1),run:Lestaurtinib_02624_R3,Plate:MR020",93.4 nM
same,potency estimated from few doses,"compound concentrations:100 nM and 1000 nM (sheet 'Lestaurtinib' of Supplementary Table 1),run:Lestaurtinib_02724_R1,Plate:MR021",90.7 nM
same,potency estimated from few doses,"compound concentrations:100 nM and 1000 nM (sheet 'Lestaurtinib' of Supplementary Table 1),run:Lestaurtinib_02724_R2,Plate:MR021",92.1 nM
same,potency estimated from few doses,"compound concentrations:100 nM and 1000 nM (sheet 'Lestaurtinib' of Supplementary Table 1),run:Lestaurtinib_02724_R3,Plate:MR021",78.5 nM
same,potency estimated from few doses,"compound concentrations:100 nM and 1000 nM (sheet 'Lestaurtinib' of Supplementary Table 1),run:Lestaurtinib_02741_R1,Plate:MR023",83.9 nM
same,potency estimated from few doses,"compound concentrations:100 nM and 1000 nM (sheet 'Lestaurtinib' of Supplementary Table 1),run:Lestaurtinib_02741_R2,Plate:MR023",80 nM
same,potency estimated from few doses,"compound concentrations:100 nM and 1000 nM (sheet 'Lestaurtinib' of Supplementary Table 1),run:Lestaurtinib_02741_R3,Plate:MR023",69.3 nM
same,potency estimated from few doses,"compound concentrations:100 nM and 1000 nM (sheet 'Lestaurtinib' of Supplementary Table 1),run:Lestaurtinib_02748_R3,Plate:MR024",74.4 nM
same,potency estimated from few doses,"compound concentrations:100 nM and 1000 nM (sheet 'Lestaurtinib' of Supplementary Table 1),run:Lestaurtinib_02752_R2,Plate:MR025",57.7 nM
